# Reference: PubChem BioAssay AID793 (The Scripps Research Institute Molecular Screening Center, 2007)
# “And” between values parts separate entries of the source, which are not always exact repeats. Equal entries are not always repeated. About 1,400 (1%) of roughly 140,000 compounds were called active. No stated cut-off is given here; in the data, active means inhibition above about 17%; inactive means the rest. What follows is part of a selection rich in actives, with near analogues and random picks from the rest. Where a structure was tested more than once in an assay, its records may differ in their call.
# Target: Neuropeptide Y receptor type 2 (Homo sapiens) (UniProt P49146)
# Test: blockers of human neuropeptide Y Y2 receptor – cell-based, primary screen (AID 793);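 further: 0% = vehicle with agonist challenge and 100% = reference antagonist with challenge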
# Settings: NPY-Y2 expressing cells, antagonist mode; at 2.7 µM; stronger effect = higher value
# Neuropeptide Y receptor type 2 (Homo sapiens), sequence (P49146 whole entry, looked up): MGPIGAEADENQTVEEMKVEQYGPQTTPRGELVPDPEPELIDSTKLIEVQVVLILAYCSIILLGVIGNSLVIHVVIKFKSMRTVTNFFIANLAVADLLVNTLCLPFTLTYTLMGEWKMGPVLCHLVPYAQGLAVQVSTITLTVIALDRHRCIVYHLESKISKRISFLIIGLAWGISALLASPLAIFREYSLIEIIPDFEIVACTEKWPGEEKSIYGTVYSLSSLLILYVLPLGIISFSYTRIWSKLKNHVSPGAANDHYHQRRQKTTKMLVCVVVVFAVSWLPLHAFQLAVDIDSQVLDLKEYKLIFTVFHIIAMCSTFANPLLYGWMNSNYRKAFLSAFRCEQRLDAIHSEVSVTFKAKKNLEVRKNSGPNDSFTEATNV
row,SMILES,inhibition
1,COC(=O)c1cc(C(=O)CSc2nc(C)cc(C)n2)ccc1O,4.06% (inactive)
2,Cc1ccc2c(c1)C(c1ccccc1)N(C(=O)c1ccc(S(=O)(=O)N3CCOCC3)cc1)CC(=O)N2 (centres undefined),0.56% (inactive)
3,CC(C)[C@@H]1NC(=O)c2cc([N+](=O)[O-])cc(I)c2NCCC[C@@H](C(=O)NC(CC(=O)O)C(N)=O)NC(=O)[C@H](CO)NC1=O (some centres undefined),2.25% (inactive)
4,CCOC(=O)NCc1ccc2c(c1)OCO2,4.28% (inactive)
5,Cc1cc(Oc2ccc(Cl)cc2)nc(SCC(=O)c2ccccc2)n1,48.6% (active)
6,C/C(=N\NS(=O)(=O)c1ccc(Br)cc1)c1cccs1,3.39% (inactive)
7,CCCC(=O)Nc1ccc(Cl)c(NC(=O)c2ccc(Br)o2)c1,-1.21% (inactive)
8,N#Cc1c(N)nc2c3c(sc(=N)c2c1N)NC(=O)CC3c1ccccc1Cl (centres undefined),1.65% (inactive)
9,Cc1nn2c3ccccc3nc2n(C)c1=O,10.8% (inactive)
10,CCCc1cc(=O)[nH]c(SCc2cc(=O)oc3c(C)c(C)ccc23)n1,6.69% (inactive)
11,COc1ccc(C)c(Cn2c(-c3nonc3N)nc3ccccc32)c1,17.5% (active)
12,COc1ccc(CCNC(=O)CSc2nc(-c3ccc(OC)c(OC)c3)ccc2C#N)cc1,4.73% (inactive)
13,COc1ccc(S(=O)(=O)NC(C)C)cc1C(=O)NC1CCCCC1,5.96% (inactive)
14,FC(F)Oc1ccccc1NC(=S)Nc1cccc(Cl)c1Cl,0.76% (inactive)
15,OC(COc1ccc2ccccc2c1)CN1CCOCC1 (centres undefined),1.96% (inactive)
16,O=S(=O)(NCCSc1ccccn1)c1ccc(Cl)cc1,6% (inactive)
17,O=C(N/N=C/c1ccc(Br)o1)c1cncc(Br)c1,0.35% (inactive)
18,COC(=O)C1NN=C(C(=O)c2ccc(Br)cc2)C1c1cccc(Br)c1 (centres undefined),0.05% (inactive)
19,COc1ccc(C2CC(=O)Nc3sc(=N)c4c(N)c(C#N)c(N)nc4c32)cc1OC (centres undefined),86.1% (active)
20,COc1ccc(C(C(=O)NC2CCCCC2)N(C(=O)Cc2c[nH]c3ccccc23)c2ccccc2)cc1OC (centres undefined),0.1% (inactive)
21,CC1(C)C(C=C(Cl)Cl)C1C(=O)N(Cc1ccc(Cl)cc1)C1CCS(=O)(=O)C1 (centres undefined),5.56% (inactive)
22,COc1ccc(/C(N)=N/OC(=O)Cc2ccccc2)cc1,4.03% (inactive)
23,Cc1ccc(C(CC(=O)O)Nc2nc(N3CCCCC3)nc(N3CCCCC3)n2)cc1 (centres undefined),1.53% (inactive)
24,O=C(Nc1ccccc1N1CCN(c2ccccc2)CC1)c1cccc(F)c1,19.2% (active)

row,SMILES,inhibition
1,COc1ccccc1C(=O)Nc1ccc(NC(=O)c2ccco2)c(C)c1,-1.27% (inactive)
2,COc1ccc(NS(=O)(=O)c2ccc(NC(=S)NC(=O)/C=C/c3ccc(C)cc3)cc2)nn1,3.45% (inactive)
3,CCOc1ccc(NC(=O)CSc2nc3ccccc3c(=O)n2Cc2cccs2)cc1,1.51% (inactive)
4,O=S(=O)(Cc1cc(Sc2ccccc2)nc(-c2ccccc2)n1)c1ccccc1,32.1% (active)
5,N=c1n(CCc2ccccc2)c2ccccc2n1Cc1ccccc1F,23.1% (active)
6,O=C(OC1CCOC1=O)c1cccc(S(=O)(=O)Nc2ccc(F)cc2)c1 (centres undefined),2.56% (inactive)
7,CCCc1[nH]nc2c1C(C1CC=CCC1)C(C#N)=C(N)O2 (centres undefined),2.32% (inactive)
8,COc1ccc(NC(=O)c2ccc(C#CC(C)(C)O)cc2)cc1,-0.31% (inactive)
9,CCCn1c(N)c(C(=O)CSc2nnc(-c3cccnc3)n2-c2ccc(C)cc2C)c(=O)[nH]c1=O,2.5% (inactive)
10,Cc1cc(-c2n[nH]c(=S)n2-c2ccc(C)c(C)c2)no1,3.33% (inactive)
11,COCCn1c(-c2ccc(OC)c(OC)c2)nc2ccccc21,1.52% (inactive)
12,Cc1ccccc1C(=O)NNC(=O)CN1C(=O)c2ccccc2C1=O,4.26% (inactive)
13,COc1ccc(C(CC(=O)O)NC(=O)Cc2ccccc2)cc1 (centres undefined),0.31% (inactive)
14,Cc1ccc(S(=O)(=O)N(Cc2ccc(Cl)cc2)c2ccccc2C(=O)NCc2cccnc2)cc1,35% (active)
15,CC1CCCN(CCOCCOc2ccccc2-c2ccccc2)C1 (centres undefined),10.5% (inactive)
16,O=C1CC(c2cccc(Cl)c2)CC(O)=C1C=Nc1ccccc1 (centres undefined),18.4% (active)
17,O=C1CC(c2ccccc2)CC(O)=C1C=NCCN1CCOCC1 (centres undefined),0.58% (inactive)
18,COc1ccc(-c2noc(COc3ccc(Cl)c(C)c3)n2)cc1,18.2% (active)
19,Cc1cccc(N2Cc3ccccc3C2=NC(=O)c2ccc(Cl)nc2)c1,1.24% (inactive)
20,Cc1cccc2cc(CN(Cc3ccc4c(c3)OCO4)Cc3nnnn3C3CCCC3)c(=O)[nH]c12,-0.14% (inactive)
21,Cc1nn(CC(=O)Nc2ccc(N(C)C)cc2)c(C)c1[N+](=O)[O-],-0.15% (inactive)
22,COc1cc(OC)c(NC(=O)c2ccc(Br)o2)cc1Cl,-1.32% (inactive)
23,O=C(CCN1C(=O)c2ccccc2C1=O)NNC(=O)c1ccc(Cl)cc1Cl,0.71% (inactive)
24,c1ccc(-c2cc3c(NCC4COc5ccccc5O4)ncnc3s2)cc1 (centres undefined),22.8% (active)

row,SMILES,inhibition
1,CCCCN(CC)C(=S)Nc1ccc2nc3n(c(=O)c2c1)CCCCC3,3.37% (inactive)
2,CC1CCN(C(=O)c2ccc(S(=O)(=O)Cc3cc(F)ccc3F)c([N+](=O)[O-])c2)CC1,-1.09% (inactive)
3,O=C(NCc1cccnc1)c1cccnc1Sc1ccc(Cl)cc1,-0.63% (inactive)
4,COc1ccccc1Oc1ccc(N/C=C2/CCCC2=O)cc1,2.93% (inactive)
5,C=CCNC(=O)CCCOc1cccc(C)c1,1.38% (inactive)
6,CCN(c1ccc(NC(=O)COC(=O)CCc2nc3ccccc3n2-c2ccccc2)cc1)C(C)C,-0.2% (inactive)
7,CCOc1ccc(S(=O)(=O)N/N=C(\C)c2ccc(Cl)c(Cl)c2Cl)cc1,17.4% (active)
8,Cc1ccc(NC(=O)CCOc2ccccc2)cc1S(=O)(=O)Nc1ccccc1Cl,0.14% (inactive)
9,CCOc1ccccc1NC(=O)CCc1ccc(C)o1,1.25% (inactive)
10,Cc1ccc(C(=O)C[n+]2cc(-c3ccccc3)n3c2CCCCC3)cc1,13.7% (inactive) and 24.1% (active)
11,N#Cc1ccc(N2Cc3ccccc3/C2=N/C(=O)Nc2ccc(Cl)cc2)cc1,108% (active)
12,COc1ccc(-c2noc(CSc3ccc(C)cc3)n2)cc1,16.5% (inactive)
13,COc1ccc(C2c3c(C)nn(-c4ccccc4)c3NC(=O)N2c2ccccc2)cc1 (centres undefined),0.06% (inactive)
14,CC(=O)Oc1ccc2c(C)c(CC(C)O)c(=O)oc2c1 (centres undefined),2.41% (inactive)
15,CC12CN(Cc3ccccc3)CC(C)(CN(Cc3ccccc3)C1)C2=NO,28.4% (active)
16,CN(C)CCNC(CC(=O)Nc1ccc(Cl)c(Cl)c1)C(=O)O (centres undefined),0.54% (inactive)
17,CCCCC1S/C(=N/N=C/c2cccs2)NC1=O (centres undefined),2.47% (inactive)
18,Cc1cccc2cc(CN(Cc3cccs3)C(c3nnnn3C3CCCC3)C(C)C)c(=O)[nH]c12 (centres undefined),11% (inactive)
19,O=C(Cn1nc(CNc2ccc(Cl)cc2)[n+]2c1CCCCC2)c1ccc(Cl)cc1,0.53% (inactive)
20,CCCc1[nH]nc2c1C(c1c(C)nn(-c3ccccc3)c1Cl)C(C#N)=C(N)O2 (centres undefined),0.27% (inactive)
21,Cc1ccc(O)c(CNc2nc3ccccc3n2C)c1,-2.2% (inactive)
22,CC(C)n1c(C(O)c2ccccc2)nc2ccccc21 (centres undefined),1.4% (inactive)
23,CC(C)C(c1nnnn1CCc1ccccc1)N1CCN(C(=O)c2ccco2)CC1 (centres undefined),3.59% (inactive)
24,O=C(CNC(c1ccccc1)c1ccccc1)Nc1ccc(F)cc1,7.16% (inactive)

row,SMILES,inhibition
1,Cc1ccc(Cn2c(NC(=O)c3ccco3)nc3ccccc32)cc1,15.8% (inactive)
2,Cc1cc(=O)oc2cc(OCC3CC(c4ccccc4Cl)=NO3)ccc12 (centres undefined),10.7% (inactive)
3,Cc1nc2nc3c(cn2n1)C(=O)CC(c1ccccc1)C3 (centres undefined),2.84% (inactive)
4,COc1ccc(/C=C/C(=O)NC(=S)NN2CCCCC2c2cccnc2)cc1 (centres undefined),44% (active)
5,Cc1cc(SCC(=O)c2ccccc2)nc(SCC(=O)c2ccccc2)n1,13.8% (inactive)
6,COC(=O)Nc1sc2nc(C)cc(C)c2c1-n1cccc1,2.27% (inactive)
7,Cc1cccc(NC(=O)/C=C/c2ccc3c(c2)OCO3)n1,3.73% (inactive)
8,CCCCNC(=O)c1onc(CSc2cccc(OC)c2)c1C(=O)O,28% (active)
9,COc1cc(Cl)c(C)cc1NC(=O)[C@@H]1CCCN1C(=O)c1cccs1,6.63% (inactive)
10,CCCCN(CC)C(=O)c1ccccc1Oc1ccccc1,9.08% (inactive)
11,O=C(c1cncc(Br)c1)N1CCN(c2ccc([N+](=O)[O-])cc2)CC1,0.95% (inactive)
12,COc1ccc(NC(C(=O)Nc2cccc(C(C)=O)c2)c2ccccc2)cc1 (centres undefined),-1.54% (inactive)
13,Cc1ccccc1OCC(=O)Nc1nc(C)c(C(=O)N(C)C)s1,5.58% (inactive)
14,CNC(=S)N/N=C/c1ccc(OCc2ccccc2)c(Br)c1,6.18% (inactive)
15,Cc1cccc(C(=O)Nc2ccccc2N2CCN(c3ccc(F)cc3)CC2)c1,8.99% (inactive)
16,Brc1ccc(-c2csc(N/N=C/c3ccc4c(c3)OCO4)n2)cc1,-1.38% (inactive)
17,Cc1ccc(NC(=O)NC(=O)CSc2nnc(-c3ccc(OC(F)F)cc3)n2N)c(C)c1,0.74% (inactive)
18,CC1CCN(C(=S)NC2CC3CCC2C3)CC1 (centres undefined),1.13% (inactive)
19,O=C(NCCCO)/C(=C\C=C\c1ccccc1)NC(=O)c1ccccc1Cl,1.12% (inactive)
20,COc1ccc2[nH]c3c(=O)n(Cc4ccco4)cnc3c2c1,3.41% (inactive)
21,C=CCOC(=O)C1=C(C)OC(N)=C(C#N)C1c1ccc(F)cc1 (centres undefined),7.81% (inactive)
22,CCc1nc(Nc2ccc3nccnc3c2)c2oc3ccccc3c2n1,-2.05% (inactive)
